Algae TAG accum: inducers of triacylglycerol accumulation in Chlamydomonas reinhardtii algae; Chlamydomonas reinhardtii TAG, Nile Red fluorescence, 72 h; calls only at 10 µM (by protocol); actives 0.84% (n = 44,000); AID 1159537; call rule not given here;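 also: hits raise Nile Red signal meaning more stored TAG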
Calls only; . = inactive; + = active, no number. Shown is part of a subset that was picked to be rich in hits.

SMILES | Algae TAG accum
Nc1cc(C(=O)c2ccc(Cl)c(N)c2)ccc1Cl | .
O=C(O)C1CC=CCC1C(=O)Nc1ccc(F)cc1F (stereo not given) | +
CN(CCc1ccccc1)C1CCN(Cc2ccccc2)CC1 | +
O=C(c1cccc([N+](=O)[O-])c1)n1cnc2ccccc21 | .
O=C1c2ccccc2C(=O)N1CN1CCN(Cc2ccc3c(c2)OCO3)CC1 | .
CCN1CCC(N2CCN(C=O)CC2)CC1 | .
CC(C)c1ccc(NS(=O)(=O)c2cccs2)cc1 | .
COc1ccc(CSc2nnc(-c3ccco3)n2-c2ccccc2)cc1 | .
CN1CCN(CC(O)COc2ccc(Cl)cc2Cl)CC1 (stereo not given) | .
O=[N+]([O-])c1ccccc1-c1ccc(CN2CCCCCC2)o1 | .
CN1CCN(Cc2ccc(-c3ccccc3Cl)o2)CC1 | +
COc1cc(OC)cc(C(=O)N2CCN(C(=O)C(c3ccccc3)c3ccccc3)CC2)c1 | .
O=C(c1ccccc1)c1ccc(OCCCCn2ccnc2)cc1 | +
Cc1ccc(Cl)cc1NC(=O)C1CC=CCC1C(=O)O (stereo not given) | .
COc1cccc(CN2CCN(C(=O)C(c3ccccc3)c3ccccc3)CC2)c1OC | .
CN1CCN(CC#CC=C(c2ccccc2)c2ccccc2)CC1 | +
COc1ccc(C2C(=C(O)c3ccc(C)cc3)C(=O)C(=O)N2CCN2CCOCC2)cc1 (stereo not given) | .
CC(=O)N1CCN(C2CCC(C)CC2)CC1 (stereo not given) | .
CC(=O)Nc1ccc(S(=O)(=O)Nc2cc([N+](=O)[O-])ccc2C)cc1 | +
CC(C)=CCC[C@H](C)CCN1CCN(C)CC1 | +
CCOC(=O)N1CCN(CC(O)COc2ccc(Cl)cc2Cl)CC1 (stereo not given) | .
CCOc1ccc(NC(=O)Nc2nnc(-c3cccc(F)c3)s2)cc1 | .
Cc1ccc(NC(=O)c2ccoc2C)c(Br)c1 | .
OC(COCCC12CC3CC(CC(C3)C1)C2)CN1CCOCC1 (stereo not given) | .
COc1ccc(S(=O)(=O)N2CCN(Cc3ccc([N+](=O)[O-])cc3)CC2)cc1 | .
SMILES | Algae TAG accum
COc1ccc(CN2CCN(Cc3cc(OC)c(OC)cc3[N+](=O)[O-])CC2)cc1OC | .
CCCC(=O)Nc1cc(OC)c(Cl)cc1OC | .
Cc1cccc(C(=O)Nc2ccc(C)cc2NC(=O)c2cccc(C)c2)c1 | .
O=C1C2C3CCC(C3)C2C(=O)N1c1nccs1 (stereo not given) | +
CCN1CCN(Cc2ccc(-c3ccccc3[N+](=O)[O-])o2)CC1 | .
COCCNC(=O)CN1C(=O)c2ccccc2C1=O | .
O=[N+]([O-])c1ccc(OCC(O)CN(C2CCCCC2)C2CCCCC2)cc1 (stereo not given) | .
Clc1ccc(OCCN2CCOCC2)c(Br)c1 | .
CCN(CC(O)COc1ccc(Br)cc1)C1CCCCC1 (stereo not given) | +
COc1ccccc1CC(=O)Nc1ccccc1C(C)(C)C | .
COc1ccccc1CC(=O)NC12CC3CC(CC(C3)C1)C2 | .
Cc1ccc(C)c(N2CCN(C(=O)C3CCC3)CC2)c1 | .
Nc1ccc(C(=O)Nc2ccc(Cl)cc2Cl)cc1 | +
COc1ccccc1C(=O)N1CCN(C(=O)C(c2ccccc2)c2ccccc2)CC1 | +
CN(CC(O)COCc1ccc2c(c1)OCO2)C1CCCCC1 (stereo not given) | .
CCCCOc1ccc(CC(=O)O)cc1 | .
Cc1ccc(NC(=O)CC(C)C)c(NC(=O)CC(C)C)c1 | +
CCOc1cc(C=O)ccc1OCc1ccccc1F | .
O=C(CSc1nnc(-c2ccccc2Cl)n1-c1ccccc1)NC1CCCCC1 | .
O=C(Nc1cccnc1)c1ccccc1Br | .
CC(=O)N1CCN(CCN2C(=O)C3C4c5ccccc5C(c5ccccc54)C3C2=O)CC1 (stereo not given) | .
O=C1CC(N2CCN(C/C=C/c3ccccc3)CC2)C(=O)N1c1ccc(Br)cc1 (stereo not given) | .
COc1ccc(CCC(=O)Nc2ccc(N(C)C)cc2)cc1 | .
O=C(O)c1ccc(CN2CCN(c3ccc([N+](=O)[O-])cc3)CC2)cc1 | .
Cc1ccc(OCCC(=O)Nc2ccc(Cl)cc2F)cc1 | .
SMILES | Algae TAG accum
COc1cc(NC(=O)C(Cl)Cl)c(OC)cc1Cl | +
Cc1ccc(NC(=O)C2CC=CCC2C(=O)O)c(Br)c1 (stereo not given) | .
O=C1CC(N2CCN(Cc3ccc4c(c3)OCO4)CC2)C(=O)N1CCc1ccccc1 (stereo not given) | +
CCOC(=O)N1CCN(CC(O)COCCC23CC4CC(CC(C4)C2)C3)CC1 (stereo not given) | .
CC(NC(=O)c1ccccc1[N+](=O)[O-])C1CC2CCC1C2 (stereo not given) | .
COc1cc(CN2CCN(Cc3cccc([N+](=O)[O-])c3)CC2)cc(OC)c1OC | .
O=C(Nc1nnc(/C=C/c2ccccc2)s1)Nc1ccc(Cl)cc1Cl | .
c1ccc(CN2CCC(N3CCN(Cc4ccco4)CC3)CC2)cc1 | .
O=C(COc1ccc(Br)cc1)Nc1ccc([N+](=O)[O-])cc1 | .
N#C/C(=C\c1cc(Cl)ccc1OCc1c(F)cccc1Cl)c1nn(CCO)c(N)c1C#N | .
COc1cc(C(=O)Nc2ccc(C)cc2[N+](=O)[O-])c(Br)c(OC)c1OC | .
COc1ccc(OC)c(CN2CCN(Cc3ccc([N+](=O)[O-])cc3)CC2)c1 | +
CC1CCC(N2CCN(Cc3ccccc3)CC2)CC1 (stereo not given) | +
CSc1cccc(NC(=O)CN(c2ccc(Cl)cc2)S(C)(=O)=O)c1 | .
c1cc2c(cc1CN1CCOCC1)OCO2 | .
CN1C(=O)C(O)(CC(=O)c2ccccn2)c2ccccc21 (stereo not given) | .
COc1cc(CN2CCN(c3ccc([N+](=O)[O-])cc3)CC2)cc(Br)c1O | .
CN1CCN(CCCCOc2ccc(C(=O)c3ccccc3)cc2)CC1 | .
O=C(CN1CCOCC1)NC12CC3CC(CC(C3)C1)C2 | .
CCN(CC)S(=O)(=O)c1ccc(OC)c(NC(=O)Cc2ccc(Br)cc2)c1 | .
O=[N+]([O-])c1ccc(CN2CCCCCC2)cc1 | .
O=c1c(CN2CCN(Cc3ccc4c(c3)OCO4)CC2)coc2ccccc12 | .
CN1CCC(N(C)Cc2cc(Cl)ccc2O)CC1 | +
COc1ccc(NC(=O)C(Cl)Cl)cc1Cl | .
CCCCOc1ccc(CN2CCN(c3ccc([N+](=O)[O-])cc3)CC2)cc1 | +
SMILES | Algae TAG accum
COc1ccc(Br)cc1CN1CCC(N2CCCCC2)CC1 | .
O=C(Nc1ccc(I)cc1Cl)c1ccccc1Cl | .
O=C(Nc1ccc(Cl)cc1Cl)c1ccccc1 | .
COc1ccccc1CNC(=O)c1ccc(CN(c2ccc(C)c(C)c2)S(C)(=O)=O)cc1 | .
CN1CCC(N(C)Cc2cc(F)ccc2F)CC1 | .
CN1CCN(CCC(=O)Nc2ccccc2)CC1 | .
CN(C)CCN(C)Cc1cc(Cl)ccc1O | .
Cc1ccc(S(=O)(=O)N(CC(=O)Nc2cccnc2)c2cccc(C)c2C)cc1 | .
Fc1ccc(OCCCCN2CCCC2)cc1 | .
COc1ccc(NC(=O)C2CCN(C(=O)c3ccccc3)CC2)cc1Cl | .
C(=C\c1ccccc1)/CN1CCN(C2CCc3ccccc3C2)CC1 (stereo not given) | +
CCC(=O)Nc1ccc2nc(SCC(=O)N3CCCCC3)sc2c1 | .
COc1ccccc1NC(=O)N1CCN(c2ccccn2)CC1 | +
O=C(CSc1ccc(Cl)cc1)N1CCN(c2ccc(F)cc2)CC1 | .
CN1CCN(C2Cc3ccccc3C2)CC1 | .
COc1cc(NC(=O)c2ccc(C)c(Cl)c2)cc(OC)c1 | .
Ic1ccc(OCCCn2ccnc2)cc1 | .
Cc1ccc(NC(=O)CCC(=O)O)c(C)c1 | .
COc1ccc(CCNC(=O)C2CCN(Cc3ccc(Cl)cc3)CC2)cc1OC | .

Bioassay records from PubChem BioAssay.
